Experimental data published in PubChem BioAssay (Tox21).
Records with an inconclusive call do not appear. Entries that show only a call come without a potency. A number with no mark means an inactive call. Activity calls are given as the source filed them. The call rests on the fitted dose curve; in most records, active means well fitted curve in the direction sought with a large enough effect in the repeat runs; inconclusive means weak or mixed curves; inactive means no such curve, though single readings can be large; an effect the other way counts as inactive or inconclusive. Where a SMILES comes first, the peptide text is derived from it. [ ]: non-standard residue; d: D form. pGlu = O=C1CC[C@@H](C(=O)O)N1

How the values were obtained:
[1] = target: Cytochrome P450 1A2 (Homo sapiens) (UniProt P05177); assay: Cytochrome P450 Family 1 Subfamily A Member 2 (CYP1A2) small molecule antagonists: luciferase reporter qHTS assay (AID 1671199); on activity change, negative = inhibition: series mostly up to about 120 µM
How it was run: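 Signal from luciferin formed by CYP1A2 from a proluciferin substrate is read as luminescence, expressed in relative luminescence units. Compounds sit with enzyme 10 min, NADPH-driven reaction runs 1 h, all at room temperature.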

[2] = target: Voltage-gated inwardly rectifying potassium channel KCNH2 (Homo sapiens) (UniProt Q12809); assay: Human Ether-a-go-go-Related Gene (hERG) channel small molecule antagonists: fluorescence cell-based qHTS assay (AID 1671200);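 on activity change, negative = inhibition: hERG-expressing U2OS cells given a thallium stimulus after FluxOR II dye loading; series mostly up to about 77 µM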
How it was run: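 Channel function was assessed by thallium flux. Cells seeded the previous day and kept at 37 C took up FluxOR II dye over 1 h in the dark at room temperature, then sat another 10 min before stimulation.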

[3] = target: Cytochrome P450 3A4 (Homo sapiens) (UniProt P08684); assay: Cytochrome P450 Family 3 Subfamily A Member 4 (CYP3A4) small molecule antagonists: luciferase reporter qHTS assay (AID 1671201); on activity change, negative = inhibition: series mostly up to about 120 µM
How it was run: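 Compounds in DMSO were pin-transferred onto CYP3A4 enzyme-substrate mix and held 10 min at room temperature. NADPH regenerating solution started the reaction for 1 h; luciferin detection reagent stopped it, and luminescence was read after 20 min.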
Further: nearly all actives have a fitted effect of over 50% in size.
Potency means the concentration at half of the fitted maximal effect.

Cytochrome P450 1A2 (Homo sapiens), sequence (P05177 whole entry, looked up): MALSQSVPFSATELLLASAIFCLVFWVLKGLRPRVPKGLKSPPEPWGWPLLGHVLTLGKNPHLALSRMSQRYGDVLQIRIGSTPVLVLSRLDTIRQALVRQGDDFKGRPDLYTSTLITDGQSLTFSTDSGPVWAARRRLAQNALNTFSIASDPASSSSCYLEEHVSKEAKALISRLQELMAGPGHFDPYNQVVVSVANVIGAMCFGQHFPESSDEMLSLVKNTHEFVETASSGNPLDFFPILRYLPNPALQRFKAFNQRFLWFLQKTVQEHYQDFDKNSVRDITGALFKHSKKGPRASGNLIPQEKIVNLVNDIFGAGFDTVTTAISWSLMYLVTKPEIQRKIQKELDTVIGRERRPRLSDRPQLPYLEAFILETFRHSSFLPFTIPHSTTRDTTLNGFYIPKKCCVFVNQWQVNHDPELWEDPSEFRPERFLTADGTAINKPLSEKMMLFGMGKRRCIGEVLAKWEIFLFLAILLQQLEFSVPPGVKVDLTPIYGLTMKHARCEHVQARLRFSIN
Cytochrome P450 3A4 (Homo sapiens), sequence (P08684 whole entry, looked up): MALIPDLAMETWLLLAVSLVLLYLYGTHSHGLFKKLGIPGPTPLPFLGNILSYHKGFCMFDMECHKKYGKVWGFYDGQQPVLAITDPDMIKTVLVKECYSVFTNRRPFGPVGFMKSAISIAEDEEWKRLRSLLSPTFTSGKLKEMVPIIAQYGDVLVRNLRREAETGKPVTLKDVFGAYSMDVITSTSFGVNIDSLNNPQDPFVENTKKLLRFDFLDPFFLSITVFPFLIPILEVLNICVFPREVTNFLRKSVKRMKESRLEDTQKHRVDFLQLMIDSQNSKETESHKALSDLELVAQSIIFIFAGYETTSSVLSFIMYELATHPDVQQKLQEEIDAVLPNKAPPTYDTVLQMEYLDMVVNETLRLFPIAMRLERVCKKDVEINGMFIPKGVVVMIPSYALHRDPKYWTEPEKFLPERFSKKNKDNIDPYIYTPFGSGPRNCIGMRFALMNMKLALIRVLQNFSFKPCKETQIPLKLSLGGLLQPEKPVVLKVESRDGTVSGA
Voltage-gated inwardly rectifying potassium channel KCNH2 (Homo sapiens), sequence (Q12809 whole entry, looked up): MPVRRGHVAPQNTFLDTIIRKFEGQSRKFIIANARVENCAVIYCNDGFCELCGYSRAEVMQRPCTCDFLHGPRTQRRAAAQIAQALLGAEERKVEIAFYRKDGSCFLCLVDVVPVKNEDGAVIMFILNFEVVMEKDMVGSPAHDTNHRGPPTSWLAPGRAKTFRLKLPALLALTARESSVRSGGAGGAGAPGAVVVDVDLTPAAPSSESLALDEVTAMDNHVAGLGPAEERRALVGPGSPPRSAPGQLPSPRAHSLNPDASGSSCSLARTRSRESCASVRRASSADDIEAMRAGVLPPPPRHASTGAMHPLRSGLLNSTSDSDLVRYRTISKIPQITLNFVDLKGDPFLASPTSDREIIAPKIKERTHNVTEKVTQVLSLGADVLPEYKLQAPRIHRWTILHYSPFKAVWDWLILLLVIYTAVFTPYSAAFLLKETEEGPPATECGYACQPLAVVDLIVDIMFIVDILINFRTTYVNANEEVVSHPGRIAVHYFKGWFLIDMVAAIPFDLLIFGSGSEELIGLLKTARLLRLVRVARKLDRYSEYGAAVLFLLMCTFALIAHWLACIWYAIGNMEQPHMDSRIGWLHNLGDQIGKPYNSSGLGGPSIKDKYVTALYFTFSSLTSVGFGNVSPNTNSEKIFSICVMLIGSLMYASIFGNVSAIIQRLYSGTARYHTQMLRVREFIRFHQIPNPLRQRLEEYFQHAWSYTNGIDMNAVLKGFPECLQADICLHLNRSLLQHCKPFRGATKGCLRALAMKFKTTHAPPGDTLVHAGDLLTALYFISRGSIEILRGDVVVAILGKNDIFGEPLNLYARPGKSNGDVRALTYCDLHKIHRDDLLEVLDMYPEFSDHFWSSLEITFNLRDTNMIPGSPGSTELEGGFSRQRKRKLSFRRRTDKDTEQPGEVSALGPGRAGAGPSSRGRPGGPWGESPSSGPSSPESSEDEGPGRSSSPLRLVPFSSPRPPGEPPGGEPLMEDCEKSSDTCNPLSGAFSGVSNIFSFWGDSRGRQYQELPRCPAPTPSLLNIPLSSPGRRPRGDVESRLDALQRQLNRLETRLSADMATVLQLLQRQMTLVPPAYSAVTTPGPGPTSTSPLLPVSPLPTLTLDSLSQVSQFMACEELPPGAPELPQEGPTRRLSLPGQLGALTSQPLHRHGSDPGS

COc1cc(C(=O)OC(COCCC(C)C)CN2CCOCC2)cc(OC)c1OC (stereo not drawn)
Potency [1]: inactive
Potency [2]: inactive

CC[N+](CC)(CC(=O)Nc1c(C)cccc1C)Cc1ccccc1 (tested in a mixture with another compound)
Potency [1]: inactive

O=C1c2ccccc2C(=O)c2cc(O)ccc21
Potency [1]: 7.11 µM (active)
Potency [2]: inactive

CCCc1nn(C)c2c(=O)[nH]c(-c3cc(S(=O)(=O)N4CCN(C)CC4)ccc3OCC)nc12
Potency [1]: inactive

CCCC(=O)O[C@]1(C(=O)CC)CC[C@H]2[C@@H]3CCC4=CC(=O)CC[C@]4(C)[C@H]3[C@@H](O)C[C@@]21C
Potency [1]: inactive
Potency [2]: inactive

C=C(C)C(=O)OCCOCCOCCOCCOC(=O)C(=C)C
Potency [1]: 63.3 µM (active)
Potency [2]: inactive

COCCOC[C@H](CC1(C(=O)NC2CCC(C(=O)O)CC2)CCCC1)C(=O)Oc1ccc2c(c1)CCC2 (stereo partly drawn)
Potency [1]: inactive
Potency [2]: inactive

CC(=O)N1C[C@H](O)C[C@H]1C(=O)O
Potency [1]: inactive
Potency [2]: inactive
Potency [3]: inactive

CCCCc1nc(Cl)c(CO)n1Cc1ccc(-c2ccccc2-c2nn[nH]n2)cc1
Potency [1]: inactive
Potency [2]: inactive

C=COC(=O)C(C)(CC)CCC(C)C (stereo not drawn)
Potency [1]: inactive
Potency [2]: inactive

COc1cc2c(cc1OC)-c1cc3ccc(OC)c(OC)c3c[n+]1CC2
Potency [1]: 35.9 µM (active)
Potency [2]: inactive

CC1OC1C1CCC2(C)OC2C1 (stereo not drawn)
Potency [1]: inactive
Potency [2]: inactive

O=[N+]([O-])c1cncn1CCN1CCOCC1
Potency [1]: inactive
Potency [2]: inactive

CC1CCC(CO)CC1 (stereo not drawn)
Potency [1]: inactive
Potency [2]: inactive
Potency [3]: inactive

CCOC(=O)c1cnc2c(cnn2CC)c1NN=C(C)C
Potency [1]: 2.04 µM (active)
Potency [2]: inactive

FB(F)F
Potency [1]: inactive
Potency [2]: inactive

Cc1nc(C2CCCCC2)c(-c2ccc(S(N)(=O)=O)c(F)c2)o1
Potency [1]: inactive
Potency [2]: inactive

CCOc1c(N2CCOCC2)cnn(C)c1=O
Potency [1]: inactive
Potency [2]: inactive

O=C(c1ccccc1O)c1ccccc1O
Potency [1]: 3.52 µM (active)
Potency [2]: inactive

Cc1ccc(-c2ncc(Cl)cc2-c2ccc(S(C)(=O)=O)cc2)cn1
Potency [1]: inactive
Potency [2]: inactive

COc1cc(C(=O)NCc2ccc(OCCN(C)C)cc2)cc(OC)c1OC
Potency [1]: inactive
Potency [2]: inactive

CCNC(=O)[C@@H]1CCCN1C(=O)[C@H](CCCN=C(N)N)NC(=O)[C@H](CC(C)C)NC(=O)CNC(=O)[C@H](Cc1ccc(O)cc1)NC(=O)[C@H](CO)NC(=O)[C@H](Cc1c[nH]c2ccccc12)NC(=O)[C@H](Cc1cnc[nH]1)NC(=O)[C@@H]1CCC(=O)N1 ([pGlu]HWSYGLRP-NHEt)
Potency [1]: inactive
Potency [2]: inactive

CC(C)COC(=O)c1ccc(N)cc1
Potency [1]: 6.92 µM (active)
Potency [2]: inactive

CNC(=O)Nc1ccc(Cl)c(Cl)c1
Potency [1]: 5.03 µM (active)
Potency [2]: inactive

CC[C@H]1OC(=O)[C@H](C)[C@@H](O[C@H]2C[C@@](C)(OC)[C@@H](O)[C@H](C)O2)[C@H](C)[C@@H](O[C@@H]2O[C@H](C)C[C@H](N(C)C)[C@H]2O)[C@](C)(OC)C[C@@H](C)C(=O)[C@H](C)[C@@H](O)[C@]1(C)O
Potency [1]: inactive
Potency [2]: inactive

NS(=O)(=O)Cc1noc2ccccc12
Potency [1]: inactive
Potency [2]: inactive

NC(=O)N1c2ccccc2CC(=O)c2ccccc21
Potency [1]: 3.23 µM (active)
Potency [2]: inactive

Cc1ccc(-c2ccccc2C#N)cc1
Potency [1]: 13.8 µM (active)
Potency [2]: inactive

COc1ccnc(CS(=O)c2nc3cc(OC(F)F)ccc3[nH]2)c1OC (stereo not drawn)
Potency [1]: 35.8 µM (active)

CC(=O)C1CCCCC1=O (stereo not drawn)
Potency [1]: inactive
Potency [2]: inactive

CC(=O)O[C@@]12CO[C@@H]1C[C@H](O)[C@@]1(C)C(=O)[C@H](O)C3=C(C)[C@@H](OC(=O)[C@H](O)[C@@H](NC(=O)OC(C)(C)C)c4ccccc4)C[C@@](O)([C@@H](OC(=O)c4ccccc4)[C@H]21)C3(C)C
Potency [1]: inactive
Potency [2]: inactive

CCOC(=O)COc1cc(-n2ncc(C(F)(F)F)c(C)c2=O)c(F)cc1Cl
Potency [1]: 35.6 µM (active)
Potency [2]: 43.6 µM (active)

CCO[Si](OCC)(OCC)c1ccccc1
Potency [1]: inactive
Potency [2]: inactive

C[C@@H]1C[C@H]2[C@@H]3C[C@H](F)C4=CC(=O)C(Cl)=C[C@]4(C)[C@@]3(F)[C@@H](O)C[C@]2(C)[C@@]1(O)C(=O)CO
Potency [1]: inactive
Potency [2]: inactive

CCCCCCCCCCOc1cc2c(=O)c(C(=O)OCC)c[nH]c2cc1OCC
activity change, negative = inhibition [1]: 7.05% [at 10.5 µM]
activity change, negative = inhibition [2]: 1.67% [at 6.97 µM]
activity change, negative = inhibition [3]: 13.5% [at 10.5 µM]

Cc1onc(-c2c(Cl)cccc2Cl)c1C(=O)Cl
Potency [1]: inactive
Potency [2]: inactive

CC(=O)OCC(=O)[C@@]1(O)[C@H](C)C[C@H]2[C@@H]3CCC4=CC(=O)C=C[C@]4(C)[C@@]3(F)[C@@H](O)C[C@@]21C
Potency [1]: inactive
Potency [2]: inactive

O=S(=O)(O)c1cccc(S(=O)(=O)O)c1
Potency [1]: inactive
Potency [2]: inactive
Potency [3]: inactive

CC(C#N)(CCC(=O)O)N=NC(C)(C#N)CCC(=O)O (stereo not drawn)
Potency [1]: inactive
Potency [2]: inactive
Potency [3]: inactive

Cc1ccc(C(=O)c2ccc(CC(=O)O)n2C)cc1
Potency [1]: inactive
Potency [2]: inactive
Potency [3]: inactive

N[C@H](C(=O)O)[C@@H](O)c1ccc(O)c(O)c1
Potency [1]: inactive
Potency [2]: inactive
Potency [3]: inactive

CC(C)c1ccc2ncccc2c1
Potency [1]: 63.3 µM (active)
Potency [2]: inactive
Potency [3]: inactive

CO[C@@]1(NC(=O)CSC[C@@H](N)C(=O)O)C(=O)N2C(C(=O)O)=C(CSc3nnnn3C)CS[C@@H]21
Potency [1]: inactive
Potency [2]: inactive
Potency [3]: inactive

CN(C)[C@@H]1C(=O)C(C(=O)NCN2CCCC2)=C(O)[C@@]2(O)C(=O)C3=C(O)c4c(O)cccc4[C@@](C)(O)C3C[C@@H]12 (stereo partly drawn)
Potency [1]: 17.4 µM (active)
Potency [2]: inactive
Potency [3]: inactive

CC[N+](CC)(CC)CCOc1cccc(OCC[N+](CC)(CC)CC)c1OCC[N+](CC)(CC)CC
Potency [1]: inactive
Potency [2]: inactive
Potency [3]: inactive

CCCCOC(=O)CCC(C)=O
Potency [1]: inactive
Potency [2]: inactive
Potency [3]: inactive

CCCCc1ccc2c(n1)[C@@H](c1ccc(OC)cc1C[C@H](C)C(=O)O)[C@H](C(=O)O)[C@H]2c1ccc2c(c1)OCO2
Potency [1]: inactive
Potency [2]: inactive
Potency [3]: inactive

CCCC[N+](C)(CCCC)CCCC
Potency [1]: inactive
Potency [2]: inactive
Potency [3]: inactive

CCN(C=O)CC
Potency [1]: inactive
Potency [2]: inactive
Potency [3]: inactive

CC(C)(N)C#N
Potency [1]: inactive
Potency [2]: inactive
Potency [3]: inactive

CC(CO)(CO)[N+](=O)[O-]
Potency [1]: inactive
Potency [2]: inactive
Potency [3]: inactive

CCCCCC(C)N (stereo not drawn)
Potency [1]: inactive
Potency [2]: inactive
Potency [3]: inactive

CC(C)(C)C(=O)Oc1ccc(S(=O)(=O)Nc2ccccc2C(=O)NCC(=O)O)cc1
Potency [1]: inactive
Potency [2]: inactive
Potency [3]: inactive

O=Cc1cccc(Br)c1
Potency [1]: 16.3 µM (active)
Potency [2]: inactive
Potency [3]: 81.7 µM (active)

Cc1ncc([C@@H](CCCCCCc2ccc3c(n2)NCCC3)CC(=O)O)cn1
Potency [1]: inactive
Potency [2]: inactive
Potency [3]: inactive

CC(=O)c1ccc2ccccc2c1
Potency [1]: 7.96 µM (active)
Potency [2]: inactive
Potency [3]: inactive

CC(C)C1CCC(O)CC1 (stereo not drawn)
Potency [1]: inactive
Potency [2]: inactive
Potency [3]: inactive

CCCCCCCCCC[N+](C)(C)[O-]
Potency [1]: inactive
Potency [2]: inactive
Potency [3]: inactive

COc1cccc(OC)c1C(=O)N[C@@H]1C(=O)N2[C@@H]1SC(C)(C)[C@@H]2C(=O)O
Potency [1]: inactive
Potency [2]: inactive
Potency [3]: inactive

CN(C)CCN(C)CCN(C)C
Potency [1]: inactive
Potency [2]: inactive
Potency [3]: inactive

C=C[Si](OC(C)=O)(OC(C)=O)OC(C)=O
Potency [1]: inactive
Potency [2]: inactive
Potency [3]: 39.9 µM (active)

Nc1ccncc1N
Potency [1]: inactive
Potency [2]: inactive
Potency [3]: inactive

CCN1CCOCC1
Potency [1]: 39.2 µM (active)
Potency [2]: inactive
Potency [3]: inactive

CN1CCN(c2cc3c(nn2)Oc2ccccc2N3C)CC1
Potency [1]: inactive
activity change, negative = inhibition [2]: 0.457% [at 15.8 µM]
activity change, negative = inhibition [3]: 7.5% [at 23.6 µM]

CN(C)C(=O)Oc1cccc([N+](C)(C)C)c1
Potency [1]: inactive
Potency [2]: inactive
Potency [3]: inactive

[O-][n+]1cccc(CO)c1
Potency [1]: inactive
Potency [2]: inactive
Potency [3]: inactive

CCCCOCCOC(=O)COc1cc(Cl)c(Cl)cc1Cl
Potency [1]: 39.9 µM (active)
Potency [2]: 24.5 µM (active)
Potency [3]: inactive

CC1=NN(c2cc(S(=O)(=O)O)ccc2Cl)C(=O)C1N=Nc1ccccc1 (stereo not drawn)
Potency [1]: inactive
Potency [2]: inactive
Potency [3]: inactive

CC(=O)c1ccccc1[N+](=O)[O-]
Potency [1]: 39.2 µM (active)
Potency [2]: inactive
Potency [3]: inactive

COc1ccc2cc1Oc1cc3c(cc1OC)CC[N+](C)(C)[C@H]3Cc1ccc(cc1)Oc1c(OC)c(OC)cc3c1[C@@H](C2)[N+](C)(C)CC3
Potency [1]: inactive
Potency [2]: inactive
Potency [3]: inactive

CCN1C=CN(C)C1C (stereo not drawn)
Potency [1]: inactive
Potency [2]: inactive
Potency [3]: inactive

COCCOCC(OC)OC
Potency [1]: inactive
Potency [2]: inactive
Potency [3]: inactive

CCCc1ncc(C[n+]2ccccc2C)c(N)n1
Potency [1]: inactive
Potency [2]: inactive
Potency [3]: inactive

C[N+]1(C)CCCC(OC(=O)C(O)(c2ccccc2)c2ccccc2)C1 (stereo not drawn)
Potency [1]: inactive
Potency [2]: inactive
Potency [3]: inactive

CC1=NS(=O)(=O)c2cc(Cl)ccc2N1
Potency [1]: 15.5 µM (active)
Potency [2]: inactive
Potency [3]: inactive

CN1[C@@H]2CC[C@H]1CC(OC(=O)C(O)c1ccccc1)C2 (stereo partly drawn)
Potency [1]: inactive
Potency [2]: inactive
Potency [3]: inactive

CNCCO
Potency [1]: inactive
Potency [2]: inactive
Potency [3]: inactive

NC(CCC(=O)O)C(=O)O (stereo not drawn)
Potency [1]: inactive
Potency [2]: inactive
Potency [3]: inactive

CC(N)C12CC3CC(CC(C3)C1)C2 (stereo not drawn)
Potency [1]: inactive
Potency [2]: inactive
Potency [3]: inactive

Nc1ccn([C@@H]2O[C@H](CO)[C@@H](O)C2O)c(=O)n1 (stereo partly drawn)
Potency [1]: inactive
Potency [2]: inactive
Potency [3]: inactive

Nc1ccn([C@@H]2O[C@H](CO)[C@@H](O)C2(F)F)c(=O)n1
Potency [1]: inactive
Potency [2]: inactive
Potency [3]: inactive

Cc1coc2ccccc2c1=O
Potency [1]: 15.5 µM (active)
Potency [2]: inactive
Potency [3]: inactive

OCCCCCO
Potency [1]: inactive
Potency [2]: inactive
Potency [3]: inactive

CCCOC(=O)CC
Potency [1]: 35.5 µM (active)
Potency [2]: inactive
Potency [3]: inactive

CO/N=C(\C(=O)N[C@@H]1C(=O)N2C(C(=O)O)=C(CSc3nc(=O)c(O)nn3C)CS[C@H]12)c1csc(N)n1
Potency [1]: inactive
Potency [2]: inactive
Potency [3]: inactive
